# ELG1 repair inh: ELG1-dependent DNA repair inhibition; HEK293T ELG1-luciferase reporter, luminescence, 16 h; DNA damage induced by 5-fluorouridine; 330,000 compounds, 2.3% hits; Potency, µM (series often up to 46.1 µM), hits mostly inhibitors; note: nearly all actives have a fitted effect of over 55% in size
#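 Overnight (16 hr) co-exposure of 2,000 cells/well to 5-fluorouridine and compound at 37 °C preceded detection. Luciferase was quantified via ONE-Glo luminescence; loss of signal denotes inhibition.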
# DT40 TDP1 CPT: growth inhibition of DT40 Tdp1-/-;hTDP1 cells with camptothecin (screen for TDP1 inhibitors); 420,000 compounds, 12% hits; Potency, µM (highest dose often 46.2 µM), actives largely listed as inhibitors; chicken DT40 Tdp1-/-;hTDP1 cells + 20 nM CPT, ATP luminescence, 48 h; AID 686979; note: nearly all actives have a fitted effect of over 55% in size
#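 Cell growth measured by CellTiter-Glo luminescence after a minimum 48 h, 37 C compound exposure with 20 nM CPT in Tdp1-knockout DT40 cells stably expressing hTDP1, seeded 400/well; qHTS titration format.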
# VP16 counter: Gal4-VP16 reporter inhibition counter-screen; Drosophila S2 Gal4-VP16 UAS-luciferase, luminescence, 20 h; Potency, µM (top dose mostly 53.6 µM), most hits filed as inhibitors; 310,000 compounds, 3.5% hits;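 note: Gal4-VP16 expression switched on by copper sulfate through the metallothionein promoter; nearly all actives have a fitted effect of over 50% in size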
# RORg inh: blocks mouse ROR gamma transcriptional activity | Drosophila S2 Gal4-RORgamma UAS-luciferase reporter, 20 h | Potency, µM (series often up to 53.6 µM), usual class: inhibitors | 310,000 compounds, 5.4% hits | AID 2551; note: nearly all actives have a fitted effect of over 60% in size
# Target sequence (P51450 whole entry, looked up, the tested form may be a part): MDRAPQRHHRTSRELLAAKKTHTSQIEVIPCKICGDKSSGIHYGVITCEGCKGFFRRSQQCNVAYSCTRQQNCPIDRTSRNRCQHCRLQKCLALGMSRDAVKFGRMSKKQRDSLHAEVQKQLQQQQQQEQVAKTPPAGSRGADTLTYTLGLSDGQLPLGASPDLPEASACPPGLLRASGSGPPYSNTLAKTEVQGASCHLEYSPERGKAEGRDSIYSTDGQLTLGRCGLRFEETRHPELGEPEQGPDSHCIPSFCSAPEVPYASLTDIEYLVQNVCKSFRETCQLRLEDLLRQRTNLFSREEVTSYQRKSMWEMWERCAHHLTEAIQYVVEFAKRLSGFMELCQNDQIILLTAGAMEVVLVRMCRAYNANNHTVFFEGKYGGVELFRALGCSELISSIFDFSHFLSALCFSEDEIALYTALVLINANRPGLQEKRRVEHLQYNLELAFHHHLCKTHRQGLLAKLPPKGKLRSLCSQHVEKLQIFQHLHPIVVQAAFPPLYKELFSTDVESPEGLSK
#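 Stably transfected Drosophila Schneider cells are the test system, with ROR gamma fused to Gal4 and luciferase under UAS control; luminescence is read after 20 hr of 700 uM copper sulfate induction at ambient temperature.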
# 12-LOX inh: inhibitors of human 12S-lipoxygenase ALOX12 | P18054 | purified 12hLO, xylenol orange hydroperoxide absorbance | Potency, µM (titrated, usually from 108 µM), usual class: inhibitors | 580,000 compounds, 1.1% hits | AID 1671190
#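 Hydroperoxide product was detected by ferrous iron/xylenol orange as the 573 to 405 nm absorbance ratio. Arachidonic acid at 40 uM (final) was turned over for 30 min at room temperature by 150 nM human 12hLO, pH 7.0 Hepes buffer, after 15 min compound preincubation.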
# DT40 TDP1 no CPT: qHTS for Inhibitors of human tyrosyl-DNA phosphodiesterase 1 (TDP1): qHTS in cells in absence of CPT; DT40 Tdp1-/- hTDP1 cells, no CPT, ATP luminescence, 48 h; 420,000 compounds, 15% hits; AID 686978, 2013; Potency, µM (doses to about 46.2 µM), hits mostly inhibitors; note: nearly all actives have a fitted effect of over 55% in size
#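 Growth kinetics read by CellTiter-Glo luminescence after ≥48 hr at 37 °C. Cells: DT40 Tdp1-/- stably carrying human TDP1, 400 per well, compound exposure in the absence of CPT (DMSO vehicle).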
# Hits are given with their value; n = inactive; u = inconclusive; x = not tested or not shown; [ ] = another dose, or the depositor's remark. Hits are enriched below; roughly 15% of the tested compounds scored in any of these assays. Calls come from the whole dose curve; as a rule, active = well fitted curve in the direction sought with a large enough effect; inconclusive = small, poorly fitted or top-dose-only effect, or another doubt; inactive = no such curve, though single readings can be large; an effect the other way counts as inactive or inconclusive.
SMILES,ELG1 repair inh,DT40 TDP1 CPT,VP16 counter,RORg inh,12-LOX inh,DT40 TDP1 no CPT
O=C(CCC1N=C2c3ccccc3N=C(SCc3cccc(F)c3)N2C1=O)NCCc1ccccc1 (configuration not stated),x,21µM,x,x,u,u
CCOc1ccc(-c2noc(CSc3nnc(Cc4ccccc4)n3-c3cccc(C)c3)n2)cc1,x,18µM,x,x,n,13µM
COc1cc2c(cc1OC)CC(=O)N(C)CC2,u,n,n,n,n,n
COc1cccc(-c2csc(NC(C)=O)n2)c1,u,n,n[0.365 µM],u,u,n
O=C(Nc1nc2ccccc2s1)c1cc2c(s1)-c1ccccc1OC2,u,u,u,n,n,u
Cc1ccc(CSc2nc(-c3ccc(C(C)(C)C)cc3)nc3cc(=O)[nH]n23)cc1,x,u,x,x,n,u
Cc1ccc(NC(=O)/C=C/c2ccco2)cc1F,x,7.31µM,x,x,u,9.2µM
O=C(Nc1cccc(NC(=O)c2cccs2)c1)c1ccc2c(c1)OCO2,u,u,n,n,n,12µM
Cc1cccc(N2C(=O)N(Cc3cc(=O)n4ccccc4n3)c3ccccc3S2(=O)=O)c1,x,u,x,x,u,26µM
COc1ccc(-c2cc(C(F)(F)F)nc(SCCC(=O)Nc3ccccc3F)n2)cc1,x,x,x,x,n,x
Cc1ccc(S(=O)(=O)Nc2ccccc2C(=O)Nc2nc(-c3ccc(F)cc3)cs2)cc1,u,3.3µM,n,n,u,2.6µM
c1cncc(CSc2ccc(-c3ccc4c(c3)OCO4)nn2)c1,u,u,n,u,n,16.4µM
COc1ccc(OC)c(S(=O)(=O)Nc2ccc(C(C)=O)cc2)c1,n,11.2µM,n,n,n,17.8µM
O=C(Nn1cc(C(=O)Nc2ccccc2F)c2ccccc2c1=O)c1cnccn1,u,u,u,u,n,u
Oc1ccc(Br)cc1CNc1cccc2cccnc12,u,u,n,n,n,25.9µM
Cc1ccc(-n2nc3c(=O)n(CC(=O)NCCCc4ccccc4)nc(C)c3c2C)cc1,n,u,n,n,n,23µM
CCNC(=O)[C@@H]1C[C@H](N)CN1C(=O)c1c(C)nc2sccn12,x,x,x,x,n,x
CC1CC(C)CN(c2ncc3c(n2)CC(c2ccccc2)CC3=O)C1 (configuration not stated),n,11.6µM,n,n[10 µM],n,10.3µM
O=C(CCc1cc2n(n1)CCCNC2)N1CCCC1c1nc2ccccc2[nH]1 (configuration not stated),x,x,x,x,n,x
Cc1c(C(=O)NCc2cccnc2)sc2nc(-c3ccccc3)cn12,u,n,n,n,n,16µM
Cc1onc(-c2ccccc2)c1C(=O)NNC(=O)c1ccccc1Br,n,n,x,x,n,n
COc1ccc(C2(C(=O)N3CCCC(c4nc(-c5cccnc5)no4)CCNC(=O)CC3)CC2)cc1 (configuration not stated),x,x,x,x,n,x
CCc1ccc(-c2nc(CSCC(=O)NCc3ccco3)c(C)o2)cc1,u,u,2µM,0.4µM,n,u
Cc1cc(Cl)c2oc(C(=O)N(C)CCCCN3CCOCC3)c(C)c2c1,n,n,n,n,n,u
COc1ccc(N2CCN(C(=O)CCNS(=O)(=O)c3ccc4c(c3)CCN4C(=O)C3CC3)CC2)cc1,x,13µM,x,x,n,18µM
SMILES,ELG1 repair inh,DT40 TDP1 CPT,VP16 counter,RORg inh,12-LOX inh,DT40 TDP1 no CPT
Cc1ccccc1N(C)C1CN(C(=O)c2ccc3c(c2)OCO3)C1,x,x,x,x,n[6.33 µM],x
CN1CCN(c2cc(-c3cccc(C(=O)O)c3)nc3ccnn23)CC1,x,n,x,x,u,n
Cc1nn(-c2ccccn2)c2c1C(c1ccccc1Cl)C1=C(N2)c2ccccc2C1=O (configuration not stated),21µM,6.5µM,u,2.8µM,n,4.6µM
Cc1nc(-c2ccc(F)cc2)n(CC(=O)Nc2cc(C(F)(F)F)ccc2Cl)c(=O)c1CCO,x,x,x,x,n,x
CCCc1noc(-c2cccn3c(CNC(=O)c4cc(C)ccc4C)nnc23)n1,x,x,x,x,n,x
O=C(c1ccc(S(=O)(=O)NCc2ccco2)cc1)N1CCCC1,n,n,n,n,n,n
O=C(c1cccc(OC2CCN(Cc3ccc(F)cc3Cl)CC2)c1)N1CCCC1,n,20.6µM,n,n,n,u
Cc1cccc2cc(-c3ccccc3)c(-c3ccccc3)c[n+]12,n,8.2µM,u,u,n,7.3µM
CCOC(=O)c1ccc2[nH]c(CSCC(=O)Nc3ccc(CC)cc3)cc(=O)c2c1,x,x,x,x,n,x
Cc1cccc(/C(N)=N/OC(=O)c2cccs2)c1,u,n,u,8.9µM,n,n
Cc1ccc(Cc2c(-c3ccc(Cl)cc3)nc3cc(C)ccn23)cc1,x,u,x,x,u,18µM
COc1ccc(NC(=O)NCc2ccco2)c(OC)c1,n,u,n,n,n,u
COc1ccccc1-c1cc2nc(-c3ccccc3)cc(N3CCN(C(=O)c4ccoc4)CC3)n2n1,x,9.2µM,x,x,u,5.2µM
CCOC(=O)c1scc(-c2ccc(C)cc2)c1S(=O)(=O)N1CCN(c2ccccc2F)CC1,x,15µM,x,x,n,18µM
N#CCCCCOc1ccc(-c2ccccc2)cc1,x,x,x,x,n,x
CCc1ccc(S(=O)(=O)N(C)CC2CCOC2)cc1 (configuration not stated),x,x,x,x,n,x
CC(=O)Nc1ccc(S(=O)(=O)NC2CC2)cc1,n,n,n,n,n,n
CCc1ccc(OCC(O)Cn2c(NCCN(CC)CC)nc3c2c(=O)[nH]c(=O)n3C)cc1 (configuration not stated),x,x,x,x,n,x
COc1ccc2[nH]c3c(c2c1)CCNC31CCN(C(=O)C2CCC2)CC1,x,x,x,x,n,x
COC(=O)c1ccc(NC(=S)NC2CC3CCC2C3)cc1 (configuration not stated),u,18µM,u,11µM,u,21µM
O=C(Oc1oc(-c2ccco2)nc1C=Nc1ccccc1)c1ccco1,u,3.7µM,x,n[0.365 µM],x,4.6µM
Cc1ccc(C(=O)NC(=S)NNC(=O)c2ccccc2O)cc1,n,u,n,n,n,u
CC1CCC(C(C)C)C(OC(=O)Cn2nnc3c(cnn3-c3ccccc3)c2=O)C1 (configuration not stated),16.4µM,u,n,n,n,u
